Measured values from PubChem BioAssay AID2330 (Broad Institute, 2010).
Among all 37,000 compounds or so, about 2,800 (7.6%) were called active. Another 1% or so got no clear call; they are omitted. For the sample, actives were picked, then their nearest neighbours and some compounds at random. Values without a mark were called inactive. No stated cut-off is given here; in the data, active means inhibition above about 80%; inconclusive means no clear call, values can overlap the other calls; inactive means below that.

Assay: NOMO-1 AML cell viability reduction, primary screen, STK33 inhibitor project, CellTiter-Glo luminescence (AID 2330)
Conditions: NOMO-1 AML viability, 72 h, active compounds read high, concentration not given here

**Q.** Which inhibition does the source give for `Cc1c(C(=O)N2CCOCC2)[nH]c2ccc(OCc3ccccc3)cc12` here?
**A.** Its inhibition is 34.1%.

**Q.** For `C[C@@H]1CN([C@@H](C)CO)C(=O)Cc2cc(NC(=O)Nc3ccc4c(c3)OCO4)ccc2O[C@@H]1CN(C)C(=O)Nc1ccc2c(c1)OCO2`, which inhibition is on record?
**A.** The inhibition was 9.09%.

**Q.** With `C[C@H](CO)N1C[C@H](C)[C@H](CN(C)Cc2ccncc2)Oc2ccc(NC(=O)Cc3cn(C)c4ccccc34)cc2CC1=O` as the molecule, how does the inhibition read?
**A.** The inhibition was 6.89%.

**Q.** For `C=C1C(=O)O[C@H]2C3=C(C)C[C@H](OC(C)=O)C[C@]3(C)CC[C@@H]12`, which inhibition is on record?
**A.** Its inhibition is 122% (active).

**Q.** Which inhibition does the source give for `C/C=C(/C)C(=O)O[C@H]1CC(C)(C)C[C@H]2C3=CCC4[C@@]5(C)CC[C@H](O[C@@H]6O[C@H](C(=O)O)[C@@H](O[C@@H]7O[C@H](CO)[C@H](O)[C@H](O)[C@H]7O[C@@H]7O[C@H](CO)[C@@H](O)[C@H](O)[C@H]7O)[C@H](O)[C@H]6O[C@@H]6O[C@@H](C)[C@H](O)[C@@H](O)[C@H]6O)C(C)(C)C5CC[C@@]4(C)[C@]3(C)[C@@H](OC(C)=O)[C@@H](O)[C@@]12COC(C)=O` (some centres undefined) here?
**A.** The inhibition was 121% (active).

**Q.** With `CN(C)c1nc(SCCO)nc(N(C)C)n1` as the molecule, how does the inhibition read?
**A.** The inhibition was 33.8%.

**Q.** With `C[C@H]1CN([C@@H](C)CO)C(=O)c2cccc(NC(=O)C3CCCCC3)c2O[C@H]1CN(C)Cc1ccc(C(F)(F)F)cc1` as the molecule, how does the inhibition read?
**A.** Its inhibition is 45.9%.

**Q.** Which inhibition does the source give for `Cc1ccc(S(=O)(=O)N(C)C[C@@H]2Oc3ccc(NC(=O)Nc4ccc5c(c4)OCO5)cc3C(=O)N([C@@H](C)CO)C[C@@H]2C)cc1` here?
**A.** Its inhibition is 45.7%.

**Q.** With `CC1(C)C2CC[C@]3(C)C(C(=O)C=C4[C@@H]5C[C@@](C)(C(=O)O)CC[C@]5(C)CC[C@]43C)[C@@]2(C)CC[C@@H]1O` (some centres undefined) as the molecule, how does the inhibition read?
**A.** The inhibition was 63.8%.

**Q.** Which inhibition does the source give for `N#C/C(=C\c1ccc(O)c(O)c1)C(N)=O` here?
**A.** Its inhibition is 44.4%.

**Q.** Which inhibition does the source give for `Cc1ccc(S(=O)(=O)N(C)C[C@@H]2Oc3c(NS(=O)(=O)c4ccc(F)cc4)cccc3C(=O)N([C@@H](C)CO)C[C@H]2C)cc1` here?
**A.** The inhibition was -7.97%.

**Q.** For `C[C@H](CO)N1C[C@H](C)[C@H](CN(C)S(C)(=O)=O)Oc2ccc(NC(=O)c3ccncc3)cc2CC1=O`, which inhibition is on record?
**A.** The inhibition was -14.9%.

**Q.** With `Cc1cccc(C)c1NC(=O)C(C)N(c1ccc(Cl)cc1)S(C)(=O)=O` (centres undefined) as the molecule, how does the inhibition read?
**A.** The inhibition was -16.6%.

**Q.** With `C[C@H](CO)N1C[C@H](C)[C@H](CN(C)Cc2ccc(Oc3ccccc3)cc2)Oc2c(NC(=O)CCCCCC(=O)Nc3ccccc3N)cccc2C1=O` as the molecule, how does the inhibition read?
**A.** The inhibition was 139% (active).

**Q.** Which inhibition does the source give for `C[C@H](CO)N1C[C@H](C)[C@H](CN(C)Cc2ccc(-c3ccccc3)cc2)Oc2ccc(NS(=O)(=O)c3ccccc3)cc2C1=O` here?
**A.** The inhibition was 93.2% (active).

**Q.** Which inhibition does the source give for `CCC/C=C/C=C/C1CC(O)C(O)C1C(=O)O` (centres undefined) here?
**A.** Its inhibition is 4.09%.

**Q.** For `CC(C)=CC1C(C(=O)O)C1(C)C` (centres undefined), which inhibition is on record?
**A.** The inhibition was -10.7%.

**Q.** With `C[C@@H]1CN([C@@H](C)CO)C(=O)c2cccc(NC(=O)C3CC3)c2O[C@@H]1CN(C)Cc1ccccc1` as the molecule, how does the inhibition read?
**A.** Its inhibition is 4.47%.

**Q.** With `O=C(CSc1nc2ccccc2o1)Nc1ccccn1` as the molecule, how does the inhibition read?
**A.** Its inhibition is 2.56%.

**Q.** For `C[C@H]1CN([C@@H](C)CO)C(=O)Cc2cc(NS(=O)(=O)c3ccc(F)cc3)ccc2O[C@H]1CN(C)Cc1ccc(C(F)(F)F)cc1`, which inhibition is on record?
**A.** Its inhibition is 34.1%.

**Q.** Which inhibition does the source give for `C[C@@H]1CN([C@@H](C)CO)C(=O)Cc2cc(NC(=O)C3CCCCC3)ccc2O[C@@H]1CN(C)Cc1ccncc1` here?
**A.** Its inhibition is 15.8%.

**Q.** Which inhibition does the source give for `S=C(NCC1CC1)Nc1ccc(Cl)cc1` here?
**A.** The inhibition was 34.8%.

**Q.** Which inhibition does the source give for `CC(Sc1nc2ccccc2[nH]1)c1nc2ccccc2[nH]1` (centres undefined) here?
**A.** Its inhibition is 4.08%.

**Q.** For `COC(=O)c1c(-c2cccnc2)csc1NC(=O)c1cc(-c2ccc(C)o2)nc2ccccc12`, which inhibition is on record?
**A.** The inhibition was 86.9% (active).

**Q.** With `COc1ccc(CN(C)C[C@H]2Oc3c(NS(=O)(=O)c4ccc(Cl)cc4)cccc3C(=O)N([C@H](C)CO)C[C@@H]2C)cc1` as the molecule, how does the inhibition read?
**A.** Its inhibition is -1.33%.

**Q.** With `Cc1ccc(S(=O)(=O)Nc2ccc3c(c2)C(=O)N([C@@H](C)CO)C[C@@H](C)[C@@H](CN(C)Cc2ccncc2)O3)cc1` as the molecule, how does the inhibition read?
**A.** The inhibition was 22.8%.

**Q.** For `CC(=O)N[C@@H](C(=O)O[C@H]1CCC(C)(C)[C@@H]2CCC3=C(COC3=O)[C@@]12C)C(C)C`, which inhibition is on record?
**A.** The inhibition was 25.2%.

**Q.** With `C[C@@H]1CN([C@H](C)CO)C(=O)c2cccc(NC(=O)NC3CCCCC3)c2O[C@@H]1CN(C)CC1CCCCC1` as the molecule, how does the inhibition read?
**A.** Its inhibition is -0.946%.

**Q.** For `NC(=O)CSc1nnc(-c2ccccc2F)n1-c1ccccc1`, which inhibition is on record?
**A.** The inhibition was 26.5%.

**Q.** For `COc1ccc(Cl)cc1NC(=O)CSc1nnc(-c2ccc(Cl)c(Cl)c2)n1C`, which inhibition is on record?
**A.** Its inhibition is 17.7%.

**Q.** For `COc1ccc(CN(C)C[C@@H]2Oc3ccc(NC(=O)NC(C)C)cc3C(=O)N([C@@H](C)CO)C[C@H]2C)cc1`, which inhibition is on record?
**A.** Its inhibition is 11.8%.

**Q.** With `C=CC(C)(O)CCC1(C)C2=C(C(OC(C)=O)C(OC(C)=O)C1C)C(C)(C)CCC2` (centres undefined) as the molecule, how does the inhibition read?
**A.** The inhibition was 115% (active).

**Q.** For `COc1ccccc1CCNC(=O)c1cnccn1`, which inhibition is on record?
**A.** The inhibition was 4.1%.

**Q.** With `O=C(/C=C/c1ccccc1)NCCCCNCCCNC(=O)/C=C/c1ccccc1` as the molecule, how does the inhibition read?
**A.** Its inhibition is 11.1%.

**Q.** Which inhibition does the source give for `C=CC1(C)C=C2CCC3C(C)(C)C(O[C@@H]4O[C@@H](CO)[C@H](O)[C@H]4O)CCC3(C)C2CC1O[C@@H]1O[C@H](C)[C@@H](OC)[C@H](O)[C@H]1O` (some centres undefined) here?
**A.** Its inhibition is 14%.

**Q.** For `CCOc1cc(S(=O)(=O)NC2CC(C)(C)NC(C)(C)C2)ccc1F`, which inhibition is on record?
**A.** Its inhibition is -9.77%.

**Q.** With `C[C@H]1O[C@@H](O[C@H]2[C@@H](O)C[C@H](O[C@H]3[C@@H](O)C[C@H](O[C@H]4CC[C@]5(C)C6C[C@@H](O)[C@]7(C)[C@@H](C8=CC(=O)OC8)CC[C@]7(O)C6CC[C@@H]5C4)O[C@@H]3C)O[C@@H]2C)C[C@H](O)[C@@H]1O` (some centres undefined) as the molecule, how does the inhibition read?
**A.** Its inhibition is 112% (active).

**Q.** For `O=C(c1ccccc1)c1cnn(-c2ccc(Cl)cc2)n1`, which inhibition is on record?
**A.** The inhibition was 18.2%.

**Q.** Which inhibition does the source give for `CC1OC(OC2C(OC3C(O[C@H]4CC[C@@]5(C)C(CC[C@]6(C)C5CC=C5[C@@H]7CC(C)(C)C[C@@H](O)[C@]7(C)CC[C@]56C)C4(C)C)OC(C(=O)O)C(O)C3O)OC(CO)C(O)C2O)C(O)C(O)C1O` (some centres undefined) here?
**A.** Its inhibition is 25.4%.
